Measured values taken from PubChem BioAssay (NCI).
About 79,000 compounds went through this panel and 15% of them were active in at least one assay; those are over-represented in the sample as a whole. Calls of active or inactive are those of the source. No stated cut-off is given here; in the data, active means growth inhibition above about 70%; inactive means the rest.

Experiments:
[1] = NCI Yeast Anticancer Drug Screen. Data for the rad50 strain (AID 155);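 further: 0% = growth of vehicle-only cultures of the same strain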; details: S. cerevisiae rad50 strain growth inhibition; at 50.0 µM; hits give high values
Summary of the method: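 Readout: growth inhibition relative to vehicle-treated cultures. Compound exposure was carried out in a genetically defined yeast strain deficient in DNA damage repair.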

[2] = NCI Yeast Anticancer Drug Screen. Data for the mec2-1 strain (AID 157); details: S. cerevisiae mec2-1 strain, at 50.0 µM, hits give high values
Summary of the method: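 Cells of the genetically defined mec2-1 yeast strain are incubated with test compound. Inhibition of growth is calculated against vehicle-treated controls.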

[3] = NCI Yeast Anticancer Drug Screen. Data for the sgs1 mgt1 strain (AID 161);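 further: 0% = growth of cultures given vehicle only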; details: S. cerevisiae sgs1 mgt1 strain, at 50.0 µM, hits give high values
Summary of the method: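 Test agents were incubated with a DNA-repair-mutant yeast strain. Growth was then read and compared against vehicle-treated controls.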

[4] = NCI Yeast Anticancer Drug Screen. Data for the cln2 rad14 strain (AID 165);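 further: 0% = growth equal to vehicle treated cultures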; details: S. cerevisiae cln2 rad14 strain, at 50.0 µM, hits give high values
Summary of the method: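 The screen exposed genetically defined yeast (cln2 rad14) to test compounds and scored growth inhibition relative to vehicle-treated controls.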

[5] = NCI Yeast Anticancer Drug Screen. Data for the bub3 strain (AID 167); details: S. cerevisiae bub3 mutant strain, at 50.0 µM, hits give high values
Summary of the method: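 Readout: yeast growth inhibition, expressed relative to vehicle-only wells. The test organism is a mutant strain from a panel with lesions in DNA repair or checkpoint genes.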

[6] = NCI Yeast Anticancer Drug Screen. Data for the mlh1 rad18 strain (AID 175); details: S. cerevisiae mlh1 rad18 strain growth inhibition; at 50.0 µM; hits give high values
Summary of the method: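 Compound-treated yeast growth, normalised to vehicle controls. Strain bears defined DNA repair mutations.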

Measured: growth inhibition

CN(Cc1ccccc1)C(=O)/C=C/c1ccccc1
inactive: [1] 9.8% | [2] 22.1% | [3] 26.4% | [4] 2.85% | [5] 27.2% | [6] 14.8%

O=CC1N=C(Cc2ccccc2)OC1=O (stereo unspecified)
inactive: [1] 25.6% | [2] 10% | [3] -6.2% | [4] -4.55% | [5] -7.35% | [6] 8.2%

COc1cccc(NC(=O)NCCN(C)c2ccccc2)c1
inactive: [1] -5.7% | [2] 38.5% | [3] 21.1% | [4] -17.2% | [5] 23.1% | [6] 27.2%

CCCCCOc1nc2c(c(=O)n(C)c(=O)n2C)n1C
inactive: [1] -0.4% | [2] -2.55% | [3] 4.65% | [4] -17.6% | [5] 3.45% | [6] 0.85%

COC(=O)/C(=C/Cl)NC(C)=O
inactive: [1] 3.2% | [2] -7.55% | [3] -4.8% | [4] -9.9% | [5] 8.7% | [6] 5.8%

O=c1cc(S(=O)(=O)Cc2ccccc2)[nH]c(=O)[nH]1
inactive: [1] 43% | [2] 6.75% | [3] 0.2% | [4] -43.6% | [5] 8.35% | [6] 31.2%

C#CC[N+](C)(CC#C)CC#C
inactive: [1] 9.85% | [2] 7.8% | [3] 13% | [4] 11.9% | [5] 9.7% | [6] 9.2%

CC1(O)c2ccccc2-c2nc3ccccc3nc21 (stereo unspecified)
inactive: [1] 15.1% | [2] 14.4% | [3] -16.4% | [4] -11.8% | [5] -0.35% | [6] -15.4%

NC(=O)CN(CC(N)=O)C(N)=O
inactive: [1] -14.6% | [2] -18% | [3] -20.2% | [4] 5.15% | [5] -10.3% | [6] -23.6%

O=C(O)CC1CCCc2ccccc2C1CC(=O)O (stereo unspecified)
inactive: [1] 5.25% | [2] -4.3% | [3] 10.4% | [4] 8.8% | [5] 6.85% | [6] 7.4%

C/C(=N\NC(=S)Nc1ccc(C(=O)O)cc1)c1nccc2ccccc12
inactive: [1] 3.2% | [2] 1.1% | [3] 4.2% | [4] 28.9% | [5] 9.75% | [6] 7.25%

N#CCCn1c2ccccc2c2ccccc21
inactive: [1] -6.45% | [2] 27.5% | [3] 2.95% | [4] 26.5% | [5] -1.65% | [6] -0.5%

COC(=O)/C(C#N)=C(/NCCN)Nc1ccccc1
inactive: [1] -10.5% | [2] -16.4% | [3] -39% | [4] 10.1% | [5] -3.1% | [6] -8.15%

CCC(=O)NCCO
inactive: [1] -26.9% | [2] -17.7% | [3] -5.65% | [4] -103% | [5] -9% | [6] -5.25%

Cc1cccc(C(=O)OCc2ccccc2CN2CCCC2)c1
inactive: [1] 1.5% | [2] -7.75% | [3] -10.1% | [4] 2.85% | [5] -2.05% | [6] -1.45%

CCOC(=O)C1=NNC(=O)C1
inactive: [1] 4.4% | [2] -2.95% | [3] 2.35% | [4] 9.85% | [5] -0.3% | [6] 4.75%

CC(C)(C)C(=O)C(c1ccc(-c2cscn2)cc1)c1ccc(-c2cscn2)cc1
inactive: [1] -2% | [2] -2.8% | [3] -1.1% | [4] 1.3% | [5] -5.3% | [6] -22.2%

O=C(/C=C/c1cccc([N+](=O)[O-])c1)Nc1cccnc1
inactive: [1] 7.55% | [2] -1.35% | [3] 38.9% | [4] -11.8% | [5] 29.9% | [6] 24.1%

CCOC(=O)C1CC2(CCC(=O)O2)C(=O)O1 (stereo unspecified)
inactive: [1] -5.15% | [2] -5.95% | [3] -20.6% | [4] 3.05% | [5] -5.75% | [6] -6.85%

Cc1no[n+]([O-])c1C(=O)NN
inactive: [1] 6.35% | [2] 6.6% | [3] -14.3% | [4] -46.8% | [5] -20.1% | [6] -12.4%

O=C(CCc1ccccc1Cl)CC(=O)CC(O)(c1ccccc1)c1ccccc1
inactive: [1] 68% | [2] 57.5% | [4] 42.2% | [5] 39.4% | [6] 61.9%
active: [3] 70.5%

CC(=O)NCc1cc2c3c(c1)CCCN3CCC2
inactive: [1] 6% | [2] -7.15% | [3] 4.15% | [4] -32.5% | [5] 0.1% | [6] -4.8%

CCCCC(Sc1cc(Cl)c(C)cc1S(=O)(=O)Nc1n[nH]c(N)n1)C(=O)OC (stereo unspecified)
inactive: [1] -4.85% | [2] -12.3% | [3] 50% | [4] 7% | [5] -18.8% | [6] 5.75%

CN1C(=O)C(O)CC1c1ccccc1C(F)(F)F (stereo unspecified)
inactive: [1] 11.7% | [2] 4.2% | [3] 31.2% | [4] 17.9% | [5] 5.05% | [6] -30.6%

COC(=O)c1cc2c(o1)Sc1ccccc1NC2=O
inactive: [1] -4.3% | [2] -29.9% | [3] -12.6% | [4] 3.65% | [5] -8.55% | [6] 10.7%

O=C(N/C(=C/c1ccccc1)C(=O)N1CCN(C(=O)/C(=C\c2ccccc2)NC(=O)c2ccccc2)CC1)c1ccccc1
inactive: [1] 0.9% | [2] -0.45% | [3] -8.05% | [4] -5.7% | [5] -6.8% | [6] -2.95%

O=C(COc1cccc(Cl)c1)Nc1ccccc1
inactive: [1] -2.9% | [2] -31.9% | [3] 7.85% | [4] -17.1% | [5] 39.7% | [6] 2.05%

COc1ccc(N(CN2C(=O)CCC2=O)CS(=O)(=O)c2ccc(Cl)cc2)cc1
inactive: [1] 16.6% | [2] 0.2% | [3] 11.5% | [4] 14.9% | [5] -3.75% | [6] -16.4%

CCCCCCCCCCCCNC(=S)N/N=C/c1ccc(OC)cc1
inactive: [1] -19.1% | [2] -10.5% | [3] -16.8% | [4] 13.3% | [5] -8.4% | [6] -28.2%

O=C(O)c1c[nH]c2cc(O)ccc2c1=O
inactive: [1] -0.5% | [2] 3.3% | [3] -4.75% | [4] -6.5% | [5] 15.3% | [6] -2.7%

COC(=O)/C=C/c1c(=O)c(C(=O)OC)cn2cnc3nc[nH]c3c12
inactive: [1] -14.5% | [2] 2.35% | [3] -20.6% | [4] -13.3% | [5] -5.9% | [6] -5.8%

CNC(=O)c1ccccc1N
inactive: [1] 1.75% | [2] -6.95% | [3] -11.7% | [4] -84.2% | [5] 1.05% | [6] -17.2%

O/N=C/C(=Nc1ccc2ccccc2c1)NO
inactive: [1] 41% | [2] 3.25% | [3] -4.5% | [4] -18.2% | [5] -8.45% | [6] 23.5%

CC(C)CCCC(C)C1CCC2C3CC=C4CC(O[N+](=O)[O-])CCC4(C)C3CCC12C (stereo unspecified)
inactive: [1] -24.8% | [2] -6% | [3] -17.1% | [4] -13.8% | [5] -5.15% | [6] 17.9%

O=[N+]([O-])c1ccc(S(=O)(=O)n2cccc2)cc1
inactive: [1] 0.9% | [2] 8.8% | [3] -8.05% | [4] -20.9% | [5] 3.6% | [6] -19.8%

CCn1c(=O)c2c3ccc(OC(C)=O)cc3[nH]c2c2ccc(OC(C)=O)cc21
inactive: [1] -17.9% | [2] -30.5% | [3] -10.9% | [4] 9.35% | [5] 4% | [6] -21.6%

Cc1cc(C)c(C#N)c(NN)n1
inactive: [1] -5.35% | [2] -2.8% | [3] 11.1% | [4] 12.2% | [5] -0.5% | [6] -1.05%

COc1ccc(OC)c(NC(=O)Nc2nccs2)c1
inactive: [1] 1.9% | [2] 42.9% | [3] 29.1% | [4] -5.25% | [5] 36.6% | [6] 32.5%

CCC(C)NC(=O)/C(=C\c1ccccc1O)NC(=O)c1ccccc1 (stereo unspecified)
inactive: [1] -30.1% | [2] -35.6% | [3] -2.25% | [4] -5.65% | [5] -4.3% | [6] -4.45%

Cc1cc(C)cc(C(=O)N=C(c2ccncc2)c2nc(-c3ccccc3)oc2O)c1
inactive: [1] -3.3% | [2] 13.9% | [3] -16.6% | [4] -12.4% | [5] 3.15% | [6] -1.3%

OC1CCC(c2ccccc2)CC1 (stereo unspecified)
inactive: [1] 29.1% | [2] 11.8% | [3] 19.9% | [4] 15.7% | [5] 4.75% | [6] 7.35%
